According to PubChem BioAssay AID1240 (Sanford-Burnham Center for Chemical Genomics, 2008):
Hit rate of the full screen: of about 50,000 compounds, about 800 (1.6%) showed an effect of 50% or more. The full list was thinned out, with strong results kept by preference.

molecular target: Bcl-2-like protein 10 (Homo sapiens) (UniProt Q9HD36); assay: Phenotype converters, Bcl-B/TR3 peptide binding displacement, primary biochemical FP (AID 1240); details: GST-Bcl-B / FITC-TR3 peptide fluorescence polarization; stronger effect = higher value; compound at 3.75 mg/L;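 also: 0% = Bcl-B with tracer peptide and DMSO and 100% = tracer peptide lacking Bcl-B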
Sequence (Q9HD36 whole entry, looked up): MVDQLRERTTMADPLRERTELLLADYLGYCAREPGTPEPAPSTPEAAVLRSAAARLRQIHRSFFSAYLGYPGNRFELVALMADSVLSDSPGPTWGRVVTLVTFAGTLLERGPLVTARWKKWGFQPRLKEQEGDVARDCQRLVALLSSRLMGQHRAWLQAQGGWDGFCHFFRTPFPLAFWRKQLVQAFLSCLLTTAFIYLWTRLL

Row | SMILES | displacement [%]
1 | N#C/C(=C\c1ccc(-c2ccccc2)o1)C(=O)Nc1ccc(C#N)cc1 | 168
2 | CCOC(=O)c1c(NC(=O)c2ccc(Cl)cc2)sc2ccccc12 | 39.1
3 | CCOC(=O)C1=C(O)/C(=C/c2ccccc2)SC1=Nc1cccc2ccccc12 | 14.5
4 | CN1CCN(C2=C(Cl)C(=O)N(c3ccc(Br)cc3)C2=O)CC1 | 15.9
5 | Cc1cc(C=C2C(=O)c3ccccc3C2=O)c(C)n1-c1cccc([N+](=O)[O-])c1 | 11.8
6 | COC(=O)c1cnn2c1NC(c1ccccc1)CC2C(F)(F)F (stereo not given) | 6.5
7 | CCOC(=O)C1=C(C)N=c2s/c(=C\c3ccc(-c4ccccc4C(=O)O)o3)c(=O)n2C1c1cccc(OC)c1 (stereo not given) | -23.4
8 | CCOC(=O)c1c(NC(=O)COc2ccccc2C)sc(C(=O)Nc2ccccc2F)c1C | -0.6
9 | COC(=O)C1=C(C)N(c2ccccc2F)C(=O)/C1=C\c1sccc1C | 7.8
10 | Cc1cc(Cl)ccc1NC(=O)C(=O)N/N=C/c1ccccc1F | 4.5
11 | CCOc1cc(/C=C2\C=C(c3ccc(Br)cc3)OC2=O)ccc1OC(C)=O | 12.6
12 | CC1=C(C(=O)OC(C)C)C(c2ccccc2)N2C(=O)CCSC2=N1 (stereo not given) | 61.6
13 | COc1cc(/C=N/NC(=O)/C(=C\C=C\c2ccccc2)NC(=O)c2ccccc2)cc(OC)c1O | -2.3
14 | Cc1cc(/C=N/N2C(=O)c3ccccc3C2=O)c(C)n1-c1ccccc1 | 11.4
15 | O=C(Nc1c(C(=O)N2CCOCC2)cnn1-c1ccccc1)c1cccs1 | 12.5
16 | CC(C)OC(=O)c1ccc(NC(=O)c2cccc(Br)c2)cc1 | 69.2
17 | COC(=O)c1ccc(/C=c2\sc3nc(-c4ccc(C)cc4)nn3c2=O)cc1 | 10.7
18 | O=C1NC(=O)N(c2ccccc2)C(=O)/C1=C\c1ccc(Cl)cc1 | 1.4

Row | SMILES | displacement [%]
19 | O=[N+]([O-])c1ccccc1/C=N/N1CCN(Cc2ccc(Cl)cc2)CC1 | -1.7
20 | O=C1NN(c2ccccc2)C(=O)/C1=C\C=C\c1ccccc1 | 30.9
21 | CCCC(=O)Nc1ccc(-c2nc3cc(C)c(C)cc3o2)c(O)c1 | 96.8
22 | COc1ccccc1/C=C1/SC(=O)N(CNc2cccc(Cl)c2)C1=O | 9.1
23 | CCc1cc2c(=O)c(-c3nc4ccccc4s3)coc2c(CN2CCOCC2)c1O | 1
24 | COc1ccc(-c2ccc(/C=C/c3cc(C(F)(F)F)[nH]c(=O)n3)o2)c([N+](=O)[O-])c1 | 78.8
25 | CC(=O)N/N=C/c1cc(C)n(-c2ccc(Cl)cc2Cl)c1C | -7.1
26 | N#Cc1c(-c2ccccc2)cc(-c2ccc(Br)cc2)nc1N | 8.8
27 | Cc1ccc(S(=O)(=O)NN2C(=O)/C(=C/c3ccc(F)cc3)SC2=S)cc1 | 2
28 | CCOC(=O)C(=C/C=C/c1ccccc1)C(=O)OCC | -2.3
29 | COc1ccc(OCC(O)Cn2c(C)nc3ccccc32)cc1 (stereo not given) | -22.4
30 | CCN(CC)c1ccc(NC(=O)COc2ccc(OC)cc2)cc1 | -5
31 | COc1ccc(/C=C(\C#N)c2nc(-c3ccc(C)cc3)cs2)cc1 | 4.5
32 | COc1cc(/C=C2\C(=O)NC(=O)N(c3ccc(C)cc3)C2=O)ccc1OCc1ccc([N+](=O)[O-])cc1 | 70
33 | CCC1=NN2C(=N)/C(=C/c3ccc(-c4ccc(F)cc4)o3)C(=O)N=C2S1 | 69.2
34 | CCCCCCOc1ccc(N2C(=O)CC(NCc3ccc(OC)cc3)C2=O)cc1 (stereo not given) | 4.5
35 | CCN(CC)c1ccc(/C=C2N=C(/C=C/c3ccccc3)OC/2=O)cc1 | -28
